The text below walks through data of paper PMC4081100, “A DNA-binding-site landscape and regulatory network analysis for NAC transcription factors in Arabidopsis thaliana”.

Holding throughout (assay): universal protein binding microarray (PBM); transcription factors of Arabidopsis thaliana; high values mean tight binding
Settings in all cases: protein: recombinant; tags: GST; chain copies: 2; dsDNA, one strand shown

In one experiment the target is T1, GST-ANAC092(1-176) (Arabidopsis thaliana, UniProt Q9FKA0 1-176).
T1 sequence: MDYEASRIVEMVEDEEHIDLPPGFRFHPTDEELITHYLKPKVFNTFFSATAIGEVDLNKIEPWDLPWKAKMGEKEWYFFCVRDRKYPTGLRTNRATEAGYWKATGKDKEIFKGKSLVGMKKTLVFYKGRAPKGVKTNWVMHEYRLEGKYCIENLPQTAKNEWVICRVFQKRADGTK
The gist of the method: (§1)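 GST-tagged NAC-domain, full-length or DNA-binding-domain proteins were induced in cells, with zinc acetate added for zinc-finger proteins. They were purified on glutathione–Sepharose 4B and quantified by A280 or anti-GST western blot. Each was applied at 200 to 500 nM final, in duplicate, to custom all-10-mer Agilent 4 × 180K arrays made double-stranded by primer extension, with gapped and ungapped 8-mers scored. Binding is the normalised enrichment score (E-score).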

The next experiment addresses GST-NTL6(1-168) (Arabidopsis thaliana, UniProt Q9SCK6 1-168). The gist of the method: as §1
In the next experiment the target is T2, GST-ANAC019 NAC domain (Arabidopsis thaliana, UniProt Q9C932 14-162).
T2 sequence: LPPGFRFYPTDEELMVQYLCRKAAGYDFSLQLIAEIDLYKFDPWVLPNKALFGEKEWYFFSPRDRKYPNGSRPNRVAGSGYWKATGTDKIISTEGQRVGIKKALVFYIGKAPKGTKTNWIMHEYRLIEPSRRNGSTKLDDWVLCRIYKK
The method, boiled down: as §1

For the next experiment, the target named is T3, GST-ANAC055(1-171) (Arabidopsis thaliana, UniProt Q9LDY8 1-171).
T3 sequence: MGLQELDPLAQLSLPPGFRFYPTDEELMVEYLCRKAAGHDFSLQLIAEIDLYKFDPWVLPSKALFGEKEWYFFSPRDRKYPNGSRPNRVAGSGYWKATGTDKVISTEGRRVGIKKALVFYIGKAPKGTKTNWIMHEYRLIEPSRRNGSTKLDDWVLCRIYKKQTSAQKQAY
The method, boiled down:
as §1

The next experiment concerns the target T4, GST-ATAF1 NAC domain (Arabidopsis thaliana, UniProt Q39013 7-158).
T4 sequence: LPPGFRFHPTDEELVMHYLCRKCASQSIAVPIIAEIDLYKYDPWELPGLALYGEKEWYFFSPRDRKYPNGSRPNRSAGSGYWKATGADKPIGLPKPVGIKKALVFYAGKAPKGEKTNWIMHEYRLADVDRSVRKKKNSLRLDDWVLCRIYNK
The gist of the method: as §1

For experiment [1], the target named is T5, GST-ANAC092(1-285) full length (Arabidopsis thaliana, UniProt Q9FKA0 1-285).
T5 sequence: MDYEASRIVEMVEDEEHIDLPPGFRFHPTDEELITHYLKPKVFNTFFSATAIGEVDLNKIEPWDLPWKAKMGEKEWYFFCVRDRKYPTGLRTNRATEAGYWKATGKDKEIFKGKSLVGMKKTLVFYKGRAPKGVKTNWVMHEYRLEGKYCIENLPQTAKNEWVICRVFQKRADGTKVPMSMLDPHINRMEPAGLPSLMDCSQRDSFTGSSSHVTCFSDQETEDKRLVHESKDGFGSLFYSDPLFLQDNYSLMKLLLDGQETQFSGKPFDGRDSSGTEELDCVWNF
The method, boiled down:
as §1

Another experiment deals with T6, GST-NAP(1-166) (Arabidopsis thaliana, UniProt O49255 1-166).
T6 sequence: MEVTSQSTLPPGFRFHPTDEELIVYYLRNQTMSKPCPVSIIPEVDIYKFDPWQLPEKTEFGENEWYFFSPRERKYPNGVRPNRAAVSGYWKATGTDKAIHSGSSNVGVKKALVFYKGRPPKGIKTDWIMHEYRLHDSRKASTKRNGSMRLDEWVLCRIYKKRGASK
The method, boiled down: as §1

The target in another experiment is T7, GST-NST2(1-184) (Arabidopsis thaliana, UniProt Q9M274 1-184).
T7 sequence: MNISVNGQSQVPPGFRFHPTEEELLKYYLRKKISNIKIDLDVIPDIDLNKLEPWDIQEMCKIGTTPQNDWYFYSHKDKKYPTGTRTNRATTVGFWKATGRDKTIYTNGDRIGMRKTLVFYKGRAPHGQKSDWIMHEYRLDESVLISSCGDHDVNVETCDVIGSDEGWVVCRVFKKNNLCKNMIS
The gist of the method: as §1

A further experiment addresses T8, GST-NTL8 NAC domain (Arabidopsis thaliana, UniProt Q9XIN7 14-156).
T8 sequence: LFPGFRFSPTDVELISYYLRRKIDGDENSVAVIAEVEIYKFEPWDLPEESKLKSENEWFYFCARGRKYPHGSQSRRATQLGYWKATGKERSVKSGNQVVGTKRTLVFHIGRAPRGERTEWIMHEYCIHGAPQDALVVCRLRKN
The gist of the method:
as §1

The target of another experiment is T9, GST-SND1(1-203) (Arabidopsis thaliana, UniProt Q9LPI7 1-203).
T9 sequence: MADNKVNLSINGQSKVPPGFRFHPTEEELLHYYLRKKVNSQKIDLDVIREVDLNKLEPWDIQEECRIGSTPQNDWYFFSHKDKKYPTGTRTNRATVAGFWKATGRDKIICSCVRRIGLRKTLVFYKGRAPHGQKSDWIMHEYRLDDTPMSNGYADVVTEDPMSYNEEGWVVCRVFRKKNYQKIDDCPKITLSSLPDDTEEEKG
The method, boiled down: as §1

The next experiment deals with T10, GST-VND3 NAC domain (Arabidopsis thaliana, UniProt Q9FH59 12-162).
T10 sequence: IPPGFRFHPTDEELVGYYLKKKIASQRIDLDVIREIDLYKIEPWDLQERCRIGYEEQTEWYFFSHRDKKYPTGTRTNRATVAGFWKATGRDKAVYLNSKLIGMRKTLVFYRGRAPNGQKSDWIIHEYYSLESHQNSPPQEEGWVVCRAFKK
The gist of the method:
as §1

The target in the next experiment is T11, GST-VND7 NAC domain (Arabidopsis thaliana, UniProt Q9C8W9 9-158).
T11 sequence: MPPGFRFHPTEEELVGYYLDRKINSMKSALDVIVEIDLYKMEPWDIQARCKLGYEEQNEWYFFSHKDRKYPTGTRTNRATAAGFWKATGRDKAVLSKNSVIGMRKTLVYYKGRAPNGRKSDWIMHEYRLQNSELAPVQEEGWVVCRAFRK
The gist of the method:
as §1

GST-NTL6(1-168), sequence (Q9SCK6 1-168): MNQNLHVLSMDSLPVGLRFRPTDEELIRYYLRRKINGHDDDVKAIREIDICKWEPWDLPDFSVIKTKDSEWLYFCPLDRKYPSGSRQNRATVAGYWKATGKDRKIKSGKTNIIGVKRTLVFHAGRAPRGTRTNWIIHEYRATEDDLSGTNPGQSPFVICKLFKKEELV

Take TACGTAAA: the binding signal with GST-ANAC092(1-176) turned out to be 0.427 E-score; in the experiment with GST-NTL6(1-168) it was 0.095 E-score; in the experiment with GST-ANAC019 NAC domain, 0.43 E-score; with GST-ANAC055(1-171), 0.384 E-score; with GST-ATAF1 NAC domain it was 0.377 E-score; in [1] it was 0.444 E-score. Moreover, the binding signal with GST-NAP(1-166) was 0.399 E-score; with GST-NST2(1-184), 0.261 E-score; with GST-NTL8 NAC domain, 0.172 E-score; in the experiment with GST-SND1(1-203) it was 0.43 E-score; with GST-VND3 NAC domain, 0.421 E-score; in the experiment with GST-VND7 NAC domain, 0.43 E-score.
In the case of AGGAAACG, the binding signal in the experiment with GST-ANAC092(1-176) was found to be 0.207 E-score; with GST-NTL6(1-168) it was 0.125 E-score; with GST-ANAC019 NAC domain, 0.0614 E-score; with GST-ANAC055(1-171) it was 0.149 E-score; in the experiment with GST-ATAF1 NAC domain, 0.208 E-score; in experiment [1], 0.132 E-score. For the same sequence, the binding signal with GST-NAP(1-166) was found to be 0.183 E-score; with GST-NST2(1-184) it was 0.132 E-score; with GST-NTL8 NAC domain, 0.451 E-score; with GST-SND1(1-203) it was 0.224 E-score; with GST-VND3 NAC domain, 0.109 E-score; with GST-VND7 NAC domain it was 0.112 E-score.
Take AAGCAACA: the binding signal in the experiment with GST-ANAC092(1-176) was 0.387 E-score; with GST-NTL6(1-168) it was 0.333 E-score; with GST-ANAC055(1-171) it was 0.134 E-score; in the experiment with GST-ATAF1 NAC domain, 0.0645 E-score; in experiment [1], 0.405 E-score; with GST-NST2(1-184), 0.342 E-score. The binding signal with GST-NTL8 NAC domain worked out at 0.194 E-score; in the experiment with GST-SND1(1-203), 0.439 E-score; with GST-VND3 NAC domain, 0.0696 E-score; with GST-VND7 NAC domain, 0.146 E-score.
As to CTAGGAAA, the binding signal with GST-ANAC092(1-176) turned out to be 0.146 E-score; with GST-NTL6(1-168), 0.188 E-score; with GST-ANAC019 NAC domain, 0.18 E-score; in the experiment with GST-ANAC055(1-171) it was 0.214 E-score; in the experiment with GST-ATAF1 NAC domain, 0.167 E-score; in experiment [1], 0.0932 E-score. Moreover, the binding signal was determined as 0.187 E-score with GST-NST2(1-184); 0.425 E-score with GST-NTL8 NAC domain; 0.145 E-score in the experiment with GST-SND1(1-203); 0.219 E-score in the experiment with GST-VND3 NAC domain; 0.13 E-score with GST-VND7 NAC domain.
As for ATTGCTTC, the binding signal with GST-ANAC092(1-176) is 0.259 E-score; in the experiment with GST-NTL6(1-168), 0.348 E-score; with GST-ANAC019 NAC domain, 0.108 E-score; in the experiment with GST-ANAC055(1-171), 0.0988 E-score; in [1], 0.351 E-score; with GST-NST2(1-184), 0.259 E-score. The binding signal with GST-NTL8 NAC domain turned out to be 0.278 E-score; with GST-SND1(1-203) it was 0.411 E-score; in the experiment with GST-VND3 NAC domain, 0.143 E-score; with GST-VND7 NAC domain, 0.213 E-score.
Consider CTAAGCAA, for which the binding signal with GST-ANAC092(1-176) turned out to be 0.201 E-score; with GST-NTL6(1-168), 0.461 E-score; with GST-ANAC019 NAC domain it was 0.0628 E-score; in experiment [1] it was 0.314 E-score; with GST-NST2(1-184), 0.272 E-score; with GST-NTL8 NAC domain, 0.254 E-score. In addition, the binding signal with GST-SND1(1-203) worked out at 0.473 E-score; in the experiment with GST-VND3 NAC domain, 0.134 E-score; with GST-VND7 NAC domain, 0.184 E-score.
Regarding AAAGGAAA, the binding signal came to 0.196 E-score with GST-ANAC092(1-176); 0.284 E-score with GST-NTL6(1-168); 0.105 E-score with GST-ANAC019 NAC domain; 0.11 E-score with GST-ANAC055(1-171); 0.153 E-score with GST-ATAF1 NAC domain; 0.0862 E-score in experiment [1]. The binding signal in the experiment with GST-NST2(1-184) worked out at 0.179 E-score; in the experiment with GST-NTL8 NAC domain, 0.457 E-score; with GST-SND1(1-203), 0.225 E-score; in the experiment with GST-VND3 NAC domain, 0.166 E-score; with GST-VND7 NAC domain, 0.134 E-score.
As for GTTGCTTA, the binding signal was 0.342 E-score with GST-ANAC092(1-176); 0.425 E-score with GST-NTL6(1-168); 0.0695 E-score with GST-ANAC055(1-171); 0.0821 E-score in the experiment with GST-ATAF1 NAC domain; 0.393 E-score in experiment [1]; 0.327 E-score in the experiment with GST-NST2(1-184). The binding signal stood at 0.13 E-score in the experiment with GST-NTL8 NAC domain, 0.469 E-score with GST-SND1(1-203), 0.0814 E-score in the experiment with GST-VND3 NAC domain and 0.14 E-score with GST-VND7 NAC domain.
Turning to GTAGCGTA, the binding signal with GST-ANAC092(1-176) amounted to 0.427 E-score; in the experiment with GST-NTL6(1-168), 0.111 E-score; with GST-ANAC055(1-171) it was 0.205 E-score; with GST-ATAF1 NAC domain, 0.288 E-score; in [1] it was 0.47 E-score; in the experiment with GST-NAP(1-166), 0.27 E-score. Also, the binding signal with GST-NST2(1-184) worked out at 0.381 E-score; in the experiment with GST-SND1(1-203) it was 0.489 E-score; with GST-VND3 NAC domain, 0.239 E-score; with GST-VND7 NAC domain it was 0.267 E-score.
For the sequence ATTGCTTG, the binding signal was 0.355 E-score in the experiment with GST-ANAC092(1-176); 0.228 E-score with GST-NTL6(1-168); 0.19 E-score with GST-ANAC019 NAC domain; 0.115 E-score in the experiment with GST-ANAC055(1-171); 0.408 E-score in [1]; 0.296 E-score in the experiment with GST-NST2(1-184). The binding signal with GST-NTL8 NAC domain came to 0.143 E-score; with GST-SND1(1-203) it was 0.406 E-score; in the experiment with GST-VND3 NAC domain, 0.223 E-score; with GST-VND7 NAC domain it was 0.218 E-score.
For the sequence CTTGCTTA, the binding signal stood at 0.251 E-score with GST-ANAC092(1-176); 0.416 E-score in the experiment with GST-NTL6(1-168); 0.0719 E-score with GST-ANAC019 NAC domain; 0.136 E-score with GST-ATAF1 NAC domain; 0.347 E-score in experiment [1]; 0.17 E-score with GST-NST2(1-184). Moreover, the binding signal with GST-NTL8 NAC domain was 0.194 E-score; with GST-SND1(1-203), 0.437 E-score; with GST-VND3 NAC domain, 0.124 E-score; with GST-VND7 NAC domain, 0.0501 E-score.
